Compounds with a hit are over-represented: about 2.4% of the library has one in this group of screens.
FEN1 inh: human FEN1 inhibition; P39748; Potency, µM (series often up to 114 µM), actives largely listed as inhibitors; Recombinant FEN1 flap cleavage, fluorescence, 15 min; 390,000 compounds, 0.35% hits; also: nearly all actives have a fitted effect of over 65% in size
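In this screen, 50 nM flap DNA substrate was added to 10 nM FEN1 pretreated with compound for 15 min at room temperature; cleavage was followed with reads at 0 and 15 min, and Hill fitting gave concentration–response parameters.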
Pol beta inh: inhibitors of human DNA polymerase beta. AID 485314. Pol beta primer extension/strand displacement, fluorescence kinetic. Potency, µM (top dose mostly 114 µM), most hits filed as inhibitors. 340,000 compounds, 1.3% hits. P06746
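Human Pol beta at 10 nM; strand-displacement substrate 50 nM final. Compound exposure 15 min at room temperature before start, reaction 10 min at room temperature.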
Pol eta inh: blocks human DNA polymerase eta activity; 390,000 compounds, 1.2% hits; AID 588591; recombinant Pol eta, fluorescent DNA replication assay; Q9Y253; Potency, µM (doses to about 114 µM), hits mostly inhibitors
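Fluorescent replication assay: 50 nM final substrate added after a 15 min room-temperature compound preincubation with 10 nM enzyme. Signal taken at 0 min and again at 10 min.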
WRN helicase inh: blocks human WRN helicase; Potency, µM (top dose mostly 114 µM), hits mostly inhibitors; 360,000 compounds, 0.46% hits; AID 651768; WRN helicase unwinding, fluorescent forked duplex, kinetic; Q14191; also: nearly all actives have a fitted effect of over 55% in size
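Enzyme (20 nM final) and test compound sit together 15 min at room temperature before substrate addition. Substrate is a single-forked duplex oligonucleotide (100 nM) labelled with fluorophore and quencher, with 2 mM ATP; helicase unwinding raises red fluorescence, read kinetically.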
POLK inh: inhibitors of human DNA polymerase kappa; purified Pol kappa, fluorescent DNA synthesis assay, 10 min; Potency, µM (titrated, usually from 107 µM), most hits filed as inhibitors; 400,000 compounds, 0.53% hits
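Kinetic fluorescence readout at 0 and 10 min followed reaction start with substrate at 50 nM final. Beforehand, enzyme (10 nM Pol kappa) stood 15 min with compound at room temperature; buffer-only wells were negative controls.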
Pol iota inh: blocks human DNA polymerase iota activity; AID 588590; Pol iota fluorescent replication assay, 10 min; Potency, µM (titrated, usually from 115 µM), usual class: inhibitors; 390,000 compounds, 1% hits; Q9UNA4
Target sequence (Q9UNA4 whole entry, looked up): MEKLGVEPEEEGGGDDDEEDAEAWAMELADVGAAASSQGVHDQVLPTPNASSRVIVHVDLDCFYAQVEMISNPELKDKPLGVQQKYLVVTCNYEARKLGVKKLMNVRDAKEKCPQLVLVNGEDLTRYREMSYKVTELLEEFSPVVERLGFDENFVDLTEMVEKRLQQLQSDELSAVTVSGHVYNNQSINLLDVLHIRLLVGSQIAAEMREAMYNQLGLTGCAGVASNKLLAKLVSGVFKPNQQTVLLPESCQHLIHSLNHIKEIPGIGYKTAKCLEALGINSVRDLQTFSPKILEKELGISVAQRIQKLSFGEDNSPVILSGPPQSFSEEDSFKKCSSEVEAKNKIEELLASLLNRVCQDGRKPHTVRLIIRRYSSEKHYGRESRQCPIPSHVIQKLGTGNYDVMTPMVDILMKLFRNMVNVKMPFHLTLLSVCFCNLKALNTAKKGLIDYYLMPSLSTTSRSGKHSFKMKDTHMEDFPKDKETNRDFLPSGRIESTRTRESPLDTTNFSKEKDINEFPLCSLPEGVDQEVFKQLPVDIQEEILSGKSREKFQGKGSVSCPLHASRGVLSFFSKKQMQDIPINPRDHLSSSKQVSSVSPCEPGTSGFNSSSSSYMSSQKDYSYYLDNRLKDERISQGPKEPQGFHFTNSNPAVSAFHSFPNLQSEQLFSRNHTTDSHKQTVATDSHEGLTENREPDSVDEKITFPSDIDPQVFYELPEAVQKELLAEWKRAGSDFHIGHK
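Fluorescent replication assay read twice, at 0 min and 10 min after adding 50 nM (final) substrate. Enzyme (10 nM) and compounds were first incubated 15 min at room temperature; enzyme-free buffer wells were negative controls.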
A number is an active result; . = inactive; ? = inconclusive; / = no result shown; ! = a repeat was not active; [ ] = another dose, or the depositor's remark. Calls follow the shape of the dose curve; as a rule, active = well fitted curve in the direction sought with a large enough effect; inconclusive = small, poorly fitted or top-dose-only effect, or another doubt; inactive = no such curve, though single readings can be large; an effect the other way counts as inactive or inconclusive.

SMILES | FEN1 inh | Pol beta inh | Pol eta inh | WRN helicase inh | POLK inh | Pol iota inh
C=C/C(C)=C/C[C@H]1C(=C)CCC2[C@](C)(C(=O)O)CCC[C@@]21C (stereo not given in full) | . | / | 8.9µM | . | ? | ?
O=[N+]([O-])c1cc(C(F)(F)F)cc([N+](=O)[O-])c1Sc1n[nH]c(C(F)(F)F)n1 | . | . | . | ? | . | 25µM
O=c1c(-c2ccc(F)cc2)nc2cnc(N3CCOCC3)nc2n1C[C@H]1CCCO1 | / | / | / | / | . | /
O=CNc1ccc(/C=C/c2ccnc3ccccc23)cc1 | . | / | / | / | . | .
Nc1c(Br)cc(Br)c2cccnc12 | ? | / | / | / | . | 8.91µM
COc1ccc(C(=O)CC2(O)C(=O)N(CCc3ccccc3)c3ccc(Br)cc32)cc1OC (stereo not given) | ? | . | . | / | . | .
O=C(/C=C/c1ccc(-c2ccccc2)cc1)NCc1cccnc1 | . | 50.1µM | . | . | . | ?
O=C(Cc1ccc(Cl)cc1)NCC(c1cccs1)S(=O)(=O)c1ccc(F)cc1 (stereo not given) | . | . | . | / | . | .
CC(=O)c1cccc(CN2CCCC(C(=O)Nc3ccc(-c4ccco4)cc3)C2)c1 (stereo not given) | . | . | ? | . | . | 45µM
O=C1N/C(=N/NC(=O)c2cccc3ccccc23)S/C1=C\c1ccccc1OCc1ccccc1 | ? | 50.1µM | 22.4µM | 56.2µM | 50.1µM | 28.2µM
CCOc1ccccc1-c1c2cc(O)c(=O)cc-2oc2cc(O)c(O)cc12 | 20µM | 1.58µM | 28.2µM | 89.1µM | 14.1µM | /
COc1ccc(C2C3C=CCC(c4cccc(-c5ccc(N(C)C)cc5)c4)C3C(=O)N2Cc2ccccc2)cc1Cl (stereo not given) | . | / | / | / | . | .
CC(=O)Nc1cccc(/C(C)=N/Nc2ccc(S(=O)(=O)Nc3ccccc3C(=O)O)cc2[N+](=O)[O-])c1 | 79.4µM | / | 22.4µM | ? | . | ?
COc1ccc2c(c1)CC(NC(=O)Nc1ccc(NC(C)=O)cc1)CO2 (stereo not given) | . | . | . | / | . | .
CN(C)S(=O)(=O)c1cccc(NC(=O)COC(=O)/C=C/c2ccc(Br)o2)c1 | . | ? | ? | .[11.6 µM] | ? | 45µM
COc1ccc(Cn2ccc3nc(C)c(C(=O)Nc4cc(C)cc(C)c4)cc3c2=O)cc1 | . | . | . | / | . | .
O=C(O)/C=C/c1ccc2ccccc2c1 | ? | / | / | / | ? | .
COC(=O)c1cn(CCOc2ccccc2F)c2ccccc12 | . | 89µM | . | . | . | .
COC/C=C/C1=CC2=CC(=O)C(C)(OC(=O)c3cnc4ccccc4n3)C(=O)C2=CN1CC(C)C (stereo not given) | ? | / | 25µM | . | ? | ?
COc1ccc(NC2CCCN(C(=O)CCN3CCOCC3)C2)cc1 (stereo not given) | . | . | . | . | . | 79.4µM
O=C(NN1C(=O)/C(=C/c2cccs2)SC1=S)c1cccnc1 | . | . | . | . | . | .
COc1ccc(-c2cc(=O)c3c(C)cc(O)cc3o2)cc1 | ? | / | ? | ? | ? | 20µM
O=c1[nH]n2c(=O)c3c([nH]c2c1N=Nc1cccc(Cl)c1)CCC3 | ? | 8.9µM | 20µM | ? | 89µM | 20µM
C#CCOCCOCCOCCNc1nc(N2CCN(C(=O)CCCCCCCCCCNC(=O)[C@H](CCCCN)n3cc(C[C@@H](C)CC)nn3)CC2)nc(N2CCN(C(=O)CCCCCCCCCCNC(=O)[C@@H]([C@H](C)O)n3cc(C)nn3)CC2)n1 | 32µM | / | 79µM | 50µM | . | .
CCOCCc1nnc(NC(=O)Cc2ccc(Br)cc2)s1 | . | 89µM | . | . | . | .
SMILES | FEN1 inh | Pol beta inh | Pol eta inh | WRN helicase inh | POLK inh | Pol iota inh
O=C(Cn1c(=O)nc(-c2ccccc2F)c2cc(Cl)ccc21)Nc1ccccc1C(F)(F)F | . | . | . | / | . | .
CCCCCCCCCOC(=O)CNc1nc(C#N)nc(NCC(=O)OCCCCCCCCC)n1 | . | / | / | / | . | .
CN=CC1=C(O)c2ccccc2C1=O | . | . | . | . | . | .
Cc1ccc(C)c(Cn2c(SCC(=O)N(C)Cc3ccccc3)nc3ccccc32)c1 | . | . | . | / | . | .
O=C(CC1Nc2ccccc2NC1=O)c1ccccc1 (stereo not given) | / | . | / | / | / | /
C=C1c2cccc(O)c2C(=O)C2C(=O)[C@]3(O)C(=O)C(C(N)=O)C(=O)[C@@H](N(C)C)[C@@H]3[C@@H](O)[C@H]12 (stereo not given in full) | 14µM | / | ? | ? | ? | 1.3µM
COC(=O)C1N2C(=O)[C@@H](NC(=O)COc3ccccc3)[C@H]2SC1(C)C (stereo not given in full) | . | / | . | . | . | 79.4µM!
COC(=O)c1ccc(NC(=O)CCc2nnc3ccc(NCc4ccco4)nn23)cc1 | . | ? | ? | .[11.6 µM] | ? | 35µM
O=C1N/C(=C/c2cccn2-c2ccc(F)cc2)C(=O)N1Cc1ccccc1F | . | . | . | . | . | .
CN(C)c1ccc(/C=C/c2c(F)cnc3ccccc23)cc1 | ? | / | / | / | . | .
CC(C)NC(=O)C(=O)Nc1cc2c3c(c1)CCC(=O)N3CCC2 | . | . | . | . | . | .
O=c1cc(-c2ccccc2)n2c(SCc3ccc(Br)cc3)nnc2[nH]1 | . | . | . | / | . | .
CN(C)c1ccc(/C=C/c2sc3ccccc3[n+]2CCCCI)cc1 | ? | / | / | / | 50.1µM | 79.4µM
O=C(O)c1ccc(Cl)c(S(=O)(=O)N2CCCCCC2)c1 | . | . | . | . | . | .
O=C(Nc1ccc2nccnc2c1)N1CCCCCC1 | . | / | / | / | . | ?
Cc1ccc(CSc2nnc(SCC(=O)N/N=C/c3c[nH]c4ccccc34)s2)cc1 | ? | 7.94µM | ? | ? | . | 3.55µM
Cc1ccc2c(/C=C/c3ccc(N(C)C)cc3)ccnc2c1 | . | / | / | / | . | .
COc1ccc(CNc2nc(N)nc3nc[nH]c23)cc1 | . | / | / | / | . | .
Cc1nn2c(=O)cc(COc3ccc(/C=C(\C#N)C(=O)Nc4ccccc4C)cc3)nc2s1 | . | ? | . | / | ? | 20µM
C/C(=N/NC(=O)c1cc2ccccc2cc1O)c1ccco1 | . | 63µM | . | .[11.6 µM] | ? | 45µM
Cc1c(N)cc(N)cc1C(=O)O | . | . | . | . | 89µM | 45µM
CN1CCc2c(sc(NC(=O)c3cc4cc([N+](=O)[O-])ccc4s3)c2C(N)=O)C1 | / | 22µM | / | / | / | /
